# Screening results as filed in PubChem BioAssay.
# An excerpt weighted towards active compounds, which were near 10% of everything screened.
# Mm-Cpn inhibitor: inhibitors of Methanococcus maripaludis chaperonin TRiC (MmCpn). Potency, µM (series often up to 76.9 µM), without a hit: top-dose activity, negative = inhibition, usual class: inhibitors. purified Mm-Cpn ATPase, ADP Transcreener TR-FRET. 0.031% of 330,000 active; also: potency is read from the fitted curve at half-maximal effect; nearly all actives have a fitted effect of over 80% in size
#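 ATPase turnover read by TR-FRET ADP competition (Eu cryptate antibody/ADP-d2, 665/590 nm): 10uM ATP final, 25nM Mm-CPN final, 30 min 37degC after 10-min compound preincubation, pH 7.4 Tris/KCl/MgCl2/DTT buffer.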
# Sfp PPTase inh: Sfp phosphopantetheinyl transferase inhibition | Potency, µM, for inactives: largest response in the series, negative = inhibition, hits mostly inhibitors | Biochemical Sfp PPTase activity, qHTS | 3.5% of 310,000 active | Q9F4F7 | AID 1490;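 also: the enzyme is Sfp with the accession as filed and its product quenches rhodamine fluorescence; potency is read from the fitted curve at half-maximal effect; 0% = enzyme reaction without inhibitor and -100% = no enzyme wells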
#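 Fluorescence-quenching assay: 15 nM Sfp-PPTase preincubated 15 min at room temperature with compound, then 5 uM rhodamine-CoA and 12.5 uM BHQ-2-labelled YbbR peptide added. Fluorescence (ex 525/em 598 nm) read at start and after 30 min; difference gives rate.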
# CCT chaperon mod: cytosolic chaperonin activity modulation. purified chaperonin ATPase assay, HTRF ADP detection, 30 min. activity change, % (concentration not given with the values), hits read low. 0.3% of 360,000 active; in the data active = activity change below about -30%
#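 Nucleotide hydrolysis assay: TRiC at 20–40 nM final (set by batch activity) with 10 uM ATP, 30 min at 37 °C, in presence of 76 uM compound. Detection by competitive ADP HTRF, 30 min ambient.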
# PLK1 PBD block: inhibitors of human PLK1 polo-box domain binding | P53350 | Plk1 PBD binding of FITC phosphopeptide, fluorescence polarization | Potency, µM, inactives show max response, negative = inhibition, usual class: inhibitors | 2.8% of 360,000 active; also: potency is read from the fitted curve at half-maximal effect; series mostly up to about 57 µM; nearly all actives have a fitted effect of over 65% in size
# VDR inhibitor: blocks the human vitamin D receptor. Potency, µM, for the others: max response, negative = inhibition, usual class: inhibitors. 0.93% of 400,000 active. VDR-SRC2-3 peptide fluorescence polarization, 2 h. AID 504847; also: potency is read from the fitted curve at half-maximal effect
# Target sequence (P11473 whole entry, looked up): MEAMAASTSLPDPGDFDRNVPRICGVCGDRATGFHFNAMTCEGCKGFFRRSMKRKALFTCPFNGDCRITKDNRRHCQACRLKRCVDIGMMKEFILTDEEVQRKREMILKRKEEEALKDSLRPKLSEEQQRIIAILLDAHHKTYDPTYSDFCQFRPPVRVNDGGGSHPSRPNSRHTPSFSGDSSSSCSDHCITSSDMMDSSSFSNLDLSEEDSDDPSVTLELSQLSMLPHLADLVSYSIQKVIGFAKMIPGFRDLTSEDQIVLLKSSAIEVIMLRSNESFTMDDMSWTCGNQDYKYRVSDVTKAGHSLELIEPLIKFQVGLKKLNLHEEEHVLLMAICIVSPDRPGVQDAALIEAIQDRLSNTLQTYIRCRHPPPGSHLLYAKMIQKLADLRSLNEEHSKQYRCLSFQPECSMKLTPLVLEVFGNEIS
#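 Fluorescence polarization assay of small-molecule disruption of VDR binding to coregulator peptide SRC2-3. Compounds and controls pin-transferred, then read after 2 h incubation at ambient room temperature.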
# G9a inh: blocks human histone lysine methyltransferase G9a; Q96KQ7; G9a H3K9 monomethylation, AlphaScreen, 2 h; Potency, µM (highest dose often 102 µM), inactives show top-dose activity, negative = inhibition, usual class: inhibitors; 8.8% of 350,000 active; also: potency is read from the fitted curve at half-maximal effect; nearly all actives have a fitted effect of over 75% in size
# Target sequence (Q96KQ7 913-1193 limits assumed): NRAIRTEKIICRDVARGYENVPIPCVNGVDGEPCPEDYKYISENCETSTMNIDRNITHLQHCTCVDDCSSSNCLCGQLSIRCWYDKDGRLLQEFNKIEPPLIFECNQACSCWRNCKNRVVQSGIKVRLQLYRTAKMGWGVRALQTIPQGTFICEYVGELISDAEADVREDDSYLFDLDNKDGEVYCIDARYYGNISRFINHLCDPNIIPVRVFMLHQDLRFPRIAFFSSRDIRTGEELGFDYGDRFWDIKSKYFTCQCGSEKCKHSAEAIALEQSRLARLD
#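 AlphaScreen detection with an anti-monomethyl H3K9 antibody quantified product after a 2 h room-temperature reaction containing 500 nM biotinylated H3K9 peptide, 20 µM SAM and 20 nM enzyme, which had been preincubated 15 min with compound.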
# * marks the source's active call; other numbers are inactive results; ? = inconclusive; · = no result shown; [ ] = another dose, or the depositor's remark. Unless noted, calls follow the shape of the dose curve; as a rule, active = well fitted curve in the direction sought with a large enough effect; inconclusive = small, poorly fitted or top-dose-only effect, or another doubt; inactive = no such curve, though single readings can be large; an effect the other way counts as inactive or inconclusive. Unless noted, % is scaled to controls: 0 for no effect and ±100 for the full control effect.
SMILES,Mm-Cpn inhibitor,Sfp PPTase inh,CCT chaperon mod,PLK1 PBD block,VDR inhibitor,G9a inh
CCc1ccc(C(=O)c2cn(CC(=O)Nc3ccc4c(c3)OCO4)c3ccc(F)cc3c2=O)cc1,·,·,·,·,0%,-30%[59 µM]
FC(F)(F)c1ccc(CN2CCN(Cc3ccco3)CC2)cc1,-3%,-4%,-1,-10%,-10%,50µM*
Cc1ccc2c(c1)CCCN2S(=O)(=O)c1cccc(C(=O)Nc2ccccc2C(=O)O)c1,·,·,·,19µM*,·,·
Cc1cccc(N=C2NC(=O)/C(=C/c3cccnc3)S2)c1C,-1%,?,2,-26%,5%,?
COCCCNC(=O)Cn1c(=O)n(-c2ccc(C)cc2)c(=O)c2c1c1cc(C)ccc1n2C,·,·,·,·,-3%,4%[59 µM]
C=C[C@H]1CCC=C2C(=O)CCC[C@@H]21,·,-5%,·,·,-3%,·
COc1ccc(NC(=O)CNc2ccc(C#N)cc2)cc1,1%,10%,-3,1%,-11%,50µM*
CCOC(=O)C(=O)Cc1nc(OCc2ccccc2)cc(OCc2ccccc2)n1,·,·,-39*,-7%,-26%,·
Cc1cc(Br)ccc1OCCNCc1ccccc1,0%,-5%,2,0%,-5%,7.9µM*
Cn1cc(S(=O)(=O)N2CCOCC2)cc1C(=O)Nc1ccc(Cl)c(C(F)(F)F)c1,·,·,·,·,12%,-2%[59 µM]
COc1ccc(N2C3=C(CC4=C2CC(C)(C)CC4=O)C(=O)CC(C)(C)C3)cc1,-1%,18µM*,2,8.4µM*,-89%,?
CNC(=S)N/N=C/c1cn(CCOc2cccc(OC)c2)c2ccccc12,-7%,?,1,0%,-13%,45µM*
CCOC(=O)c1cc2c(=O)n3ccccc3nc2n(C(C)C)c1=NC(=O)c1ccncc1,-4%,15%,-2,?,-7%,56µM*
CC(=O)c1ccc(N2CCN(S(=O)(=O)c3cc(-c4cc(C)no4)ccc3C(C)C)CC2)cc1,?,9%,0,-7%,6%,-7%[59 µM]
COc1ccc(Cn2ccc3nc(C)c(C(=O)N4CCN(c5ccccc5F)CC4)cc3c2=O)cc1,·,·,·,·,-5%,6%[59 µM]
O=Nc1nc2ncccn2c1-c1ccccc1,·,·,0,7.5µM*,?,·
O=C(NCc1cccnc1)c1cccn1-c1ncc(C(F)(F)F)cc1Cl,-9%,12%,0,30µM*,?,13%
COc1cccc(C(=O)c2cn(CC(=O)Nc3cccc(Cl)c3C)c3nc(C)ccc3c2=O)c1,·,·,·,·,7%,7%[59 µM]
CCN(CCO)Cc1cn[nH]c1-c1ccc(C)c(C)c1,-2%,-7%,-2,-2%,-7%,3.5µM*
CCONC(=O)Nc1ccccc1[N+](=O)[O-],-2%,-5%,-2,-5%,-12%,71µM*
COc1ccc(/C=C/c2cc(OC)cc(=O)o2)cc1,·,21%,·,·,12%,30%[59 µM]
O=[N+]([O-])c1ccc(CN2CCN(c3ccccc3)CC2)o1,1%,?,0,-7%,-4%,-12%[0.501 µM]
Cc1cc(=O)oc2cc(NC(=S)NCc3ccccn3)ccc12,-8%,-21%,0,-9%,2%,40µM*
COc1cc2c(cc1OC)CN(C(=O)c1ccc(Br)o1)CC2,1%,14%,-1,-12%,6%,50µM*
Cc1ccc(NC(=S)N(CCCN2CCOCC2)Cc2ccccn2)cc1,1%,-7%,0,3%,-17%,-12%[59 µM]
SMILES,Mm-Cpn inhibitor,Sfp PPTase inh,CCT chaperon mod,PLK1 PBD block,VDR inhibitor,G9a inh
Cc1ccccc1Cn1c(SCc2ccc(C(=O)NCCc3ccccc3)cc2)nc2ccncc21,·,·,·,·,-20%,-46%[59 µM]
COc1ccccc1CNC(=O)CCC(=O)N1Cc2ccccc2Oc2ncccc21,·,·,·,·,5%,0%[59 µM]
CCCCCC(=O)/C=C/C=C\CCCCCCCC(=O)O,·,7%,·,·,0%,19%[59 µM]
CC(C)Sc1nc2sccc2c(=O)n1-c1ccccc1,-6%,-20%,1,-3%,10%,40µM*
O=C(c1cc(Cl)ccc1Cl)N1CCc2ccccc21,1%,22%,-1,27µM*,?,25%[59 µM]
CCc1cccc(NS(=O)(=O)c2ccc(-n3cccn3)cc2)c1,2%,15%,1,30µM*,-19%,12%
COCCCNC(=O)CCCN1C(=O)CCn2nc(-c3cn(C)c4ccccc34)cc21,·,·,·,·,-2%,19%[59 µM]
Cc1cc(C)c(C(=O)CSc2nnc(C)s2)c(C)c1,1%,-8%,-3,-8%,-17%,40%
COc1cc2ccccc2cc1C(=O)Nc1ccc2oc(-c3ccc(Cl)cc3)nc2c1,·,·,·,·,-6%,?
CCS(=O)(=O)N1CCC(C(=O)Nc2cccc(F)c2)CC1,-2%,-10%,-54*,-1%,-7%,1%
COc1ccc(C(=S)Nc2ccc(N(C)C)cc2)cc1,0%,0%,0,-6%,1%,?
COc1ccc(C2CC(=O)c3cc(-c4nc(-c5cccc([N+](=O)[O-])c5)cs4)c(=O)n(-c4ccc(OC)cc4)c3C2)cc1 (stereo not drawn),·,·,·,·,-12%,-14%[59 µM]
C(=N\n1cnnc1)/c1cccc(OCCOc2ccccc2)c1,0%,8%,-84*,1%,-16%,-2%[12.7 µM]
CCc1ccccc1NC(=O)c1ccc2nc(C(C)C)oc2c1,·,·,·,·,9%,21%[59 µM]
Cc1ccc(CN2CCN(Cc3ccccc3C(F)(F)F)CC2)cc1,1%,?,1,3%,-4%,2µM*
CCCCCCCC/C=C\CCCCCCCC(=O)NCCc1ccc(O)c(O)c1,-2%,9%,-15,24µM*,?,?
COc1ccc(NC2c3ncccc3C(=O)N2Cc2cccs2)cc1 (stereo not drawn),-10%,?,-1,-29%,-1%,50µM*
CC(N)(C(=O)O)c1ccc(P(=O)(O)O)cc1 (stereo not drawn),·,0%,·,·,-1%,34%[59 µM]
Cc1c(Cl)cccc1NC(=O)C1CCCN(c2nnc(-n3c(C)ccc3C)s2)C1 (stereo not drawn),·,·,·,·,?,9%[59 µM]
COc1ccccc1C(=O)Oc1c(Sc2ccccc2)c(C)nn1-c1ccccc1,·,·,·,·,-30%,-28%[59 µM]
